Bioassay records: PubChem, National Center for Advancing Translational Sciences (NCATS)
Shown are actives, neighbours in structure and some others; about 2.9% of the full set was active somewhere.
DRD3 agonist: activates the human D3 dopamine receptor | D3R DiscoveRx beta-arrestin cells, luminescence, 90 min | P35462 | AID 652048 | max activation, % | 0.58% of 410,000 active; in the data active = max activation above about 30%
Target sequence (P35462 whole entry, looked up): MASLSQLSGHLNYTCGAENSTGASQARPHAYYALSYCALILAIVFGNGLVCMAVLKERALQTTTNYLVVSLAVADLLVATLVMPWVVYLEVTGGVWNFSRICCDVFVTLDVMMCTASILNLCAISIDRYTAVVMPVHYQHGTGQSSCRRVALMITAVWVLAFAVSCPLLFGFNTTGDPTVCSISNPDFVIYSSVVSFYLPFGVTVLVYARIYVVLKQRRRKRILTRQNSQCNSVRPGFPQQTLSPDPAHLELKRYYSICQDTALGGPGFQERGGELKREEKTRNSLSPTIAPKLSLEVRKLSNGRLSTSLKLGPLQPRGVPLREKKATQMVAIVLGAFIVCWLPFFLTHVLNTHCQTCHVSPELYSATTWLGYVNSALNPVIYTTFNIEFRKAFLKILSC
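Agonist mode: compounds and dopamine controls were applied to plated cells for 90 min at 37 degrees C after an overnight attachment at 1500 cells/well. Luminescent read-out followed 30 - 60 minutes at room temperature with DiscoveRx detection reagent.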
a7 integrin act: activates integrin-mediated alleviation for muscular dystrophy; 0.064% of 350,000 active; alpha7betagal myoblasts, beta-gal FDG fluorescence, 48 h; Potency, µM (top dose mostly 38.3 µM), usual class: activators; active = well fitted activation curve with a large enough effect; inconclusive = small, poorly fitted or top-dose-only effect; inactive = no such curve, though single readings can be large or run the other way; also: nearly all actives have a fitted effect of over 60% in size
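alpha7betagal+/- myoblasts (passage 13, 250/well) treated 48 h at 37C with compounds at 1:260 dilution of DMSO stock. Lysed, then beta-galactosidase activity read as FDG fluorescence (ex 480/em 540) after 30 min, with pre-read for autofluorescence.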
D3 antag: antagonists of human D3 dopamine receptor; P35462; D3R cells, DiscoveRx beta-arrestin luminescence, antagonist mode; hits give low values; max response, negative = inhibition, %; 2.5% of 360,000 active; AID 652054; in the data active = max response below about -50%; inconclusive = no clear call, values can overlap the other calls
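Cells expressing the human receptor were seeded at 1500 cells/well, incubated overnight at 37 degrees C in 5% CO2, then exposed to library compounds with dopamine controls for 90 minutes at 37 degrees C before luminescent detection.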
A number is an active result; . = inactive; ? = inconclusive; / = no result shown; ! = a repeat was not active; [ ] = dose if it differs, or a comment.

SMILES	DRD3 agonist	a7 integrin act	D3 antag
CCCCNC(=O)N1CCc2ccccc2C1	.	.	.
Cc1ccc(Cn2c(CN3CCOCC3)nc3c2c(=O)n(C)c(=O)n3C)cc1	.	.	.
Cc1ccc(NC(=O)Cn2c(=O)oc3cc(S(=O)(=O)N4CCCCC4)ccc32)c(C)c1	.	/	/
O=C(C1CCN(CC2CC=CCC2)CC1)N(CCc1ccccc1)Cc1ccccc1 (stereo unspecified)	.	.	-61
COc1cc(C(=O)NCc2ccncc2)cc(OC)c1OC	.	.	.
COc1ccccc1Cn1c(SCC(N)=O)nc2c(oc3ccccc32)c1=O	.	.	.
O=C(C1CCN(S(=O)(=O)N2CCOCC2)CC1)N1CCc2ccccc21	.	.	.
COc1ccc(C2N(c3cc(Cl)ccc3OC)C(=O)C3CCCN32)cc1 (stereo unspecified)	.	.	.
CN(CC(=O)Nc1ccc(S(N)(=O)=O)cc1)C1CCCCC1	.	.	.
CCOC(=O)c1nnc(-c2ccccc2)nc1Sc1c(Cl)cccc1Cl	.	.	?
O=C(c1ccc(Cl)cc1)C1CCCN(Cc2cnn(-c3ccccc3)c2)C1 (stereo unspecified)	.	.	-71
O=C(NNC(=S)NC1CCCCC1)c1sc2ccccc2c1Cl	.	.	-64
CC1(C)NC(=O)N(CC(=O)OCC(=O)Nc2sccc2C#N)C1=O	.	.	.
COc1cc([N+](=O)[O-])cc(/C=N/NC(=O)c2ccc(C)nc2)c1O	.	.	?
CC1CCN(CCC(=O)NN)CC1	.	.	.
CC(Sc1nnc2ccccn12)C(=O)Nc1ccc(Cl)cn1 (stereo unspecified)	.	.	.
COc1ccc(-n2c(=O)c3c4c(sc3n3c(SCCC(C)C)nnc23)COC(C(C)C)C4)cc1 (stereo unspecified)	.	/	/
C/C(=N\NC(=O)C1CCCN(S(=O)(=O)c2ccccc2)C1)c1ccncc1 (stereo unspecified)	.	.	.
COc1cccc(C2C3(C#N)C(N)=NC(OC)(OC)C23C#N)c1 (stereo unspecified)	.	.	.
Cn1c(-c2ccccc2)cc2ccccc21	.	?	.
CCCN(CCC)CCCNC(=O)c1cc2c(=O)[nH]c3ccccc3c2n1C	.	.	.
CSc1ccccc1NC(=O)CN(C)C(=O)c1ccc(NC(=O)c2cccs2)cc1	.	.	.
CN1CCC(N(C)S(=O)(=O)c2ccc(C(C)(C)C)cc2)CC1	.	.	?
CCOC(=O)Cc1csc(NC(=S)NC(=O)c2ccc(F)cc2)n1	.	.	.
CCc1ccc(-n2c(=S)sc3c(=O)[nH]c(SCC(=O)NC4CCCCC4)nc32)cc1	.	.	-51
SMILES	DRD3 agonist	a7 integrin act	D3 antag
O=C(CSc1ncn[nH]1)N1CCCCC1	.	.	.
NC(=O)Nc1n[nH]c(-c2ccccc2)n1	.	.	.
O=C(COC(=O)c1ccccc1Nc1ccccc1)Nc1ccccc1	.	.	.
COc1ccc(C(=O)C2CCN(CC(=O)Nc3ccc(C)cc3)CC2)cc1	.	.	-112.8
CC(=O)c1n[nH]nc1NC(=O)c1ccccc1	.	.	.
CSc1ccc(CN2CCC(C)(Oc3ccc(F)cc3)C2)cc1 (stereo unspecified)	.	/	-112
Cc1ccc(S(=O)(=O)c2ccc([N+](=O)[O-])cn2)cc1	.	.	-75.4
Cn1c(SCC(=O)NCCC2=CCCCC2)nnc1C(F)(F)F	.	.	-70.0
CC(C)c1c(C(=O)N/N=C/c2ccc(OCc3ccccc3)cc2)nnn1-c1nonc1N	.	.	.
COc1ccccc1NC(=S)NCc1ccccc1Cl	.	.	.
O=C1c2c(O)cccc2[C@H]([C@@H]2O[C@H](CO)[C@@H](O)[C@H](O)[C@H]2O)c2cc(CO)cc(O)c21	.	/	/
CCN(CC)C(=O)Cc1c(O)c2ccccc2[nH]c1=O	.	.	.
Cc1cc(C(=O)N/N=C/c2cc(Br)cc([N+](=O)[O-])c2O)c2ccccc2n1	.	.	-94
OCCC1CN(Cc2cccc(-c3ccco3)c2)CCN1Cc1ccsc1 (stereo unspecified)	.	?	-77
CCOc1ccc(CCNC(=O)c2ccc3c(c2)N(Cc2ccc(F)cc2)CCS3)cc1	.	/	/
Cc1cc(C(=O)CN2CC(C)OC(C)C2)c(C)n1-c1ccccc1 (stereo unspecified)	.	.	.
Cc1ccccc1NC(=S)C1=C(O)c2sccc2N(C)S1(=O)=O	.	.	-87.9
Cc1ccc(O)c(N=Cc2cc(Cc3ccccc3)cc([N+](=O)[O-])c2O)c1	.	.	?
CCCc1ccc2ccc3ccccc3c2n1	.	/	.
Cn1c(C(=O)NCCN2CCN(c3ccccc3F)CC2)cc2c(=O)n(C)c3ccccc3c21	.	.	.
O=C(Nc1ccncc1)c1ccc(N2CCCC2=O)cc1	.	.	.
COc1ccc(C(c2sc3nc(C)nn3c2O)N2CC(C)OC(C)C2)cc1OC (stereo unspecified)	.	.	.
O=C(CSc1ccc2nnc(-c3ccncc3)n2n1)Nc1ccc2c(c1)OCO2	.	.	.
CN(C)N1C(N)=C(C#N)C(c2ccc(F)cc2)C2=C1CC(C)(C)CC2=O (stereo unspecified)	.	.	.
Cn1nccc1C(=O)NC1CCN(Cc2ccccc2)CC1	.	.	-80
SMILES	DRD3 agonist	a7 integrin act	D3 antag
COc1cc(NC(=O)CCN2CCN(C)CC2)cc(OC)c1	.	.	.
COc1ccc(C2NC(=O)C(C#N)=C(S)N2c2ccc(C)cc2)cc1OC (stereo unspecified)	.	.	.
CCOC(=O)C1CCN(C(=O)COC(=O)c2nn(C)c(=O)c3ccccc23)CC1	.	.	.
COc1ccccc1N(CC(=O)NCCc1ccccc1)C(=O)CCC(=O)Nc1nccs1	.	.	.
NC(=NCCc1ccc(Cl)cc1)NS(=O)(=O)c1ccc(F)cc1	.	.	.
COC(=O)c1[nH]c2ccc(C)cc2c1NS(=O)(=O)c1ccc(F)c(C)c1	.	.	-51.2
Ic1ccc(N2CCN(Cc3c[nH]c4ncccc34)CC2)cc1	.	/	-57.7
CC12CCC(C(=O)Nc3ccccc3Br)(C/C1=N\O)C2(C)C (stereo unspecified)	.	.	.
O=C(NCc1cccc(F)c1)C1CCC(=O)N(CCc2cccc(F)c2)C1 (stereo unspecified)	.	.	.
O=C(Nc1ccc2c(c1)OCCO2)C(CCc1ccccc1)N(Cc1ccccc1)Cc1ccccc1 (stereo unspecified)	.	/	.
Fc1ccc(CN2CCCCCC2)c(F)c1	.	.	.
Fc1ccc(-c2cc3nc4c(c(N5CCOCC5)n3n2)CCCC4)cc1	47.1	.	.
CN(Cc1ccccc1)C(=O)CN1C(=O)NC(C)(c2ccc(C(C)(C)C)cc2)C1=O (stereo unspecified)	.	.	.
CCOC(=O)N1CCc2c(sc(N)c2C#N)C1	60	.	.
CC(C)CCN1CCN(Cc2cccc(C(F)(F)F)c2)CC1CCO (stereo unspecified)	.	.	-112
